Assay results: ChEMBL document CHEMBL4513216, “Probing the Open Global Health Chemical Diversity Library for Multistage-Active Starting Points for Next-Generation Antimalarials” (ACS Infect Dis, 2020)
Screen size: about 69,000 compounds; about 8,600 (12%) showed an effect of 50% or more. Only a selection was taken, and strong results are over-represented in it overall.

What follows are compounds tested on Plasmodium berghei (assay: Screen against P. berghei liver stage (PbLuc), transformed with Luciferase, at 10uM). Settings: tested at 10 uM.
Assay type: functional, HepG2
Work on `O=C1NC(c2ccccc2)=N[C@@]12CC[C@@H]1CN(Cc3ccccc3)C[C@@H]12` yielded an INHIBITION of -21.3%.
For `COc1c(CNCCNC(=O)c2cccs2)c(C)nn1C`, the INHIBITION was -79.3%.
For `Cc1cnn(CC2CCCCN2C(=O)c2cc(Cl)c[nH]2)c1` (stereo not given), the INHIBITION was 40.3%.
`CC(C)(C)c1cc(NC(=O)C2CCCO2)n(-c2ccccn2)n1` (stereo not given) was tested, and the INHIBITION was 52.5%.
Work on `CNC(=O)c1ccccc1-c1ccc(S(C)(=O)=O)cc1` yielded an INHIBITION of -19.1%.
Work on `CC(C)CNC(=O)c1ccc2c(=O)n(-c3ccccc3)cnc2c1` yielded an INHIBITION of 60.9%.
`COC(=O)c1ccc2c(-c3ccnc(NCCO)n3)c[nH]c2c1` was tested, and the INHIBITION was 10%.
For `CS(=O)(=O)c1ccc(-c2cnc(C3CCCN3)cn2)cc1` (stereo not given), the INHIBITION was 45.95%.
In the case of `Cc1nc(C)n(CC2CCCCN2CCOc2ccc(C#N)cc2)n1` (stereo not given), the INHIBITION is reported as 42%.
Compound `O=C(CNC(=O)Nc1c(F)cc(F)cc1-c1ccccc1)NC1CC1` has an INHIBITION of 3.93%.
Work on `CCc1ccccc1OC1CN(C(=O)CN(C)Cc2cccnc2)C1` yielded an INHIBITION of -76.5%.
Compound `Cc1ccc(C)c(CN2CCOC(c3noc(C)n3)C2)c1` (stereo not given) has an INHIBITION of 8.53%.
`CCC(NC(=O)c1cc(CC(C)C)nn1C)c1cc(C)ccn1` (stereo not given) gave an INHIBITION of -1.15%.
`COC(=O)c1ccn(CC(=O)Nc2nn(CC3CC3)c3ccccc23)n1` showed an INHIBITION of 32.3%.
`OC(COc1ccc(F)cc1)CN1CCC(Cn2cccn2)CC1` (stereo not given) showed an INHIBITION of 22.9%.
With `c1cc(CN2CCc3cncnc3C2)c2c(c1)OCCO2` the INHIBITION was 41.6%.
`O=C(O)c1ccc(CN2CCC(c3ccnc4ccnn34)CC2)cc1` gave an INHIBITION of 13.5%.
`Cc1n[nH]c(C)c1CC(=O)N1CCC(O)(CN2CCOCC2)C1` (stereo not given) was tested, and the INHIBITION was -23.55%.
`COCCC(=O)N1CCC2(CCN(Cc3cccc(F)c3)C2)C1` (stereo not given) was tested, and the INHIBITION was 57.9%.
In the case of `CCOCC(=O)N1CCOCC2(CCN(c3ncccn3)C2)C1` (stereo not given), the INHIBITION is reported as 14.5%.
`NC1(C(=O)NCC2CCCN(Cc3ccccc3F)C2)CCCC1` (stereo not given) gave an INHIBITION of 42.4%.
For `COCCCS(=O)(=O)N(Cc1cccc(C)c1)Cc1ccccn1`, the INHIBITION was 4.13%.
`Cn1nnnc1SC1CCCN(c2cccc(F)c2)C1=O` (stereo not given) was tested, and the INHIBITION was -12.4%.
For `COC1CCN(c2ccc(F)cc2CN(C)CC(N)=O)CC1`, the INHIBITION was -3.83%.
Work on `COc1cc(-c2ccc(F)c3c2OC(CN)C3)cc(OC)c1OC` (stereo not given) yielded an INHIBITION of 31.9%.
`CC(NC(=O)c1cccs1)C(=O)NS(=O)(=O)c1cccc(C#N)c1` (stereo not given) showed an INHIBITION of 49.9%.
With `c1cncc(C[C@H]2[C@H](N3CCOCC3)CCN2Cc2nccs2)c1` the INHIBITION was 8.85%.
With `CN(C)C(CNC(=O)NCCS(C)(=O)=O)c1ccco1` (stereo not given) the INHIBITION was -18.3%.
`COCc1nc(N2CC[C@H](N(C)C)C2)c2cnn(C)c2n1` showed an INHIBITION of -15.8%.
`COc1ccc(-n2cccn2)c(CN2CCC3(CCCN(C)C3=O)C2)c1` (stereo not given) gave an INHIBITION of 43.9%.
`CC(C)c1nnc(CN2CC(n3cccn3)C2)o1` showed an INHIBITION of -145%.
`O=C(NC1CCCCC1)C1CCCN(C(=O)Nc2ccccn2)C1` (stereo not given) was tested, and the INHIBITION was 66.1%.
With `Cc1cnc(CN(Cc2cccc(O)c2)CC2CC2)cn1` the INHIBITION was 65.9%.
`COc1ccc(C(=O)Nc2n[nH]c(C3CCCO3)n2)cc1` (stereo not given) gave an INHIBITION of 32.3%.
`CC(C)(C)c1nc(CNc2ccccc2SCCC(N)=O)cs1` showed an INHIBITION of 77.4%.
Work on `CC(C)n1c2ccccc2c2c1cc(C(=O)N(C)C)n2C` yielded an INHIBITION of 82%.
Compound `Nc1cc(-c2c[nH]nc2C2CCCCN2C(=O)C2CCCC2)ccn1` (stereo not given) has an INHIBITION of 59.9%.
`CN(C)c1cc(C2CCCN2)ccn1` (stereo not given) gave an INHIBITION of 33.54%.
For `Cc1nc(O)c2c(n1)CCN(Cc1cc(C)sc1C)CC2`, the INHIBITION was 60.1%.
In the case of `Cc1ccc(C(NC(=O)CN2CCc3cncnc3C2)C2CC2)cc1` (stereo not given), the INHIBITION is reported as 34.2%.
For `Cn1c2ncccc2c(=O)n1CC(=O)NCCc1c(F)cccc1F`, the INHIBITION was 39.6%.
In the case of `CN(C)C(=O)c1cccc(NC(=O)c2cnn(C)c2)c1`, the INHIBITION is reported as 52.4%.
Work on `CO[C@@H]1CC[C@H]2[C@H]1OCCN2Cc1ccc(F)c(F)c1` yielded an INHIBITION of -8.28%.
`c1ccc(-n2ccnc2)c(CNCC2CNc3ccnn3C2)c1` (stereo not given) was tested, and the INHIBITION was 55.1%.
`Cc1noc(C)c1CN1C[C@H](OCC(=O)N(C)C)[C@H]2COC[C@H]21` was tested, and the INHIBITION was 15.3%.
In the case of `CCS(=O)(=O)c1ccccc1N1CCC(NC(=O)c2ccc[nH]2)CC1`, the INHIBITION is reported as 18.4%.
`O=C1N(CC2CCCC2)CCC12CCN(c1ncc(F)cn1)CC2` showed an INHIBITION of 8.74%.
Work on `Cc1nc2ccccc2nc1NCc1nnc2n1CCC2` yielded an INHIBITION of 52.9%.
For `Cc1nn(C)c(C)c1CC(=O)NCc1ccnc(OC2CCCC2)c1`, the INHIBITION was 25.3%.
With `CSCC[C@H](N)C(=O)NCc1cc2n(n1)CCCN(C(=O)C1CCC1)C2` the INHIBITION was 28.5%.
`CNS(=O)(=O)c1ccc(CNC(=O)N2CCOC(C)C2)cc1` (stereo not given) showed an INHIBITION of 50%.
Compound `COc1cccc(CNC(=O)CCNS(=O)(=O)c2ccc(C)cc2)c1` has an INHIBITION of -31.3%.
For `O=C(CN1CCc2cncnc2C1)NC(C1CC1)C1CC1`, the INHIBITION was 57%.
For `O=C(c1ccnnc1)N1C[C@H]2CN(Cc3cccc(F)c3)C(=O)[C@H]2C1`, the INHIBITION was 34.6%.
`Cn1ncc2c1C(COCC1CC1)CN(Cc1ccoc1)C2` (stereo not given) showed an INHIBITION of 35.8%.
In the case of `Cc1ccccc1C(C)NC(=O)CSCC#N` (stereo not given), the INHIBITION is reported as 31.9%.
`CCc1nc(CN2CCCC(N(C)CCc3cccs3)C2)no1` (stereo not given) gave an INHIBITION of 56.6%.
With `CO[C@@H]1CO[C@@]2(CCCN(Cc3nc(C)cs3)C2)C1` the INHIBITION was 65.7%.
With `COC(=O)C(C)N(Cc1cc(=O)n(C)c(=O)n1C)C1CC1` (stereo not given) the INHIBITION was -37.1%.
Work on `OC[C@H]1CN(Cc2c(Cl)cncc2Cl)C[C@H]1CN1CCOCC1` yielded an INHIBITION of -37.9%.
Compound `O=C(CN1CC(c2nc(-c3ccco3)no2)C1)NCC1CCCO1` (stereo not given) has an INHIBITION of 17.7%.
Compound `CN(C)C(=O)COC[C@]12COC[C@H]1CN(Cc1ccco1)C2` has an INHIBITION of -3.33%.
With `COCc1cc(N(C)CCC(O)c2ccccc2)n2nccc2n1` (stereo not given) the INHIBITION was -27.3%.
In the case of `Fc1cccc(-n2ccc(CN3CCCC3Cn3cccn3)n2)c1` (stereo not given), the INHIBITION is reported as -31.8%.
`CC(C)(C)c1n[nH]c(C2CN(C(=O)c3cc(Cl)c[nH]3)CCO2)n1` (stereo not given) was tested, and the INHIBITION was 19.7%.
With `Cc1noc(CN(Cc2cccs2)C2CC2)n1` the INHIBITION was 47.3%.
In the case of `COCCN1CCC(CNC(=O)Nc2ccc(-c3ccccc3)cc2)C1` (stereo not given), the INHIBITION is reported as 42.5%.
`CC(=O)NC[C@]1(O)CCN(C(=O)c2ccc(F)c(Cl)c2)C[C@H]1O` gave an INHIBITION of 18.9%.
`Cc1n[nH]c(C)c1NC(=O)c1cccc(OCC(F)(F)F)n1` was tested, and the INHIBITION was -14.9%.
Compound `CN(C)CC(=O)N1CCc2sc(C(=O)N3CCOCC3)cc21` has an INHIBITION of 43%.
